# PubChem BioAssay AID1745856 (National Center for Advancing Translational Sciences (NCATS), 2022)
# The campaign covered roughly 120,000 compounds. About 270 (0.23%) were called active. About 5% were inconclusive and are not listed. This is one part of a sample in which actives are shown more often than they occur. A number with no mark means an inactive call. Calls follow the shape of the full dose curve.
# Test: Primary qHTS Assay for Foot and Mouth Disease Virus Antivirals against NCGC Sytravon and CBC Compound Libraries: Firefly Luciferase Signal; also: nearly all actives have a fitted effect of over 60% in size
# Conditions: FMDV antiviral cell assay; series mostly up to 57.5 µM; activity change, negative = inhibition: at the top concentration
# % is scaled to controls: 0 for no effect and ±100 for the full control effect; potency is read from the fitted curve at half-maximal effect.
SMILES,"activity change, negative = inhibition [%]",Potency
CCOC(=O)CSCc1cccc(Cl)c1,13.3,
Cn1nc(C(=O)NCCc2ccc(F)cc2)c2ccccc2c1=O,115,
Cc1ccc(NC(=O)C(Sc2ccccc2)c2ccccc2)cc1C (centres undefined),52.1,
CC(C)c1cccc(NC(=O)Cc2c[nH]c3ccccc23)c1,18.7,
COc1ccc(-c2cc(C(F)(F)F)nc(S(=O)(=O)CCC(=O)NCc3ccccc3)n2)cc1,17.2,
CCOc1cc(/C=C2\NC(=O)NC2=O)cc(Br)c1OCc1cccc2ccccc12,6.16,
O=C(Nc1cccc(I)c1)c1ccc2c3c(cccc13)CC2,81.5,
COc1ccc(Nc2cc(C(=O)NCCCN(C)c3ccccc3)c3ccccc3n2)c(OC)c1,-7.92,
CCOCCn1c(NCCCOC)nc2c1c(=O)[nH]c(=O)n2C,82.8,
Cc1cccc(-c2nc3cc(NC(=O)CC(C)C)ccc3o2)c1,120,
Cc1ccc(NC(=O)c2cccc(CS(C)=O)c2)c(C)c1 (centres undefined),0,
CCS(=O)(=O)N1CCc2cc(C(=O)CSc3ccc(Cl)cc3)ccc21,-47.5,
CC(NC(=O)C(=O)Nc1cc(Cl)ccc1Cl)c1ccccc1 (centres undefined),0,
CC1CCC(=NNC(=S)NC2CCCCC2)CC1 (centres undefined),37.9,
Cc1ccc2c(Cl)cc(Cl)c(OCC(=O)N3CCCCCC3)c2n1,-7.4,
CCOc1ccc2c(c1)cc(C(=O)Nc1cc(OC)ccc1OC)n2C,6.52,
COc1ccccc1NC(=O)c1cc2ccccc2cc1OCC(N)=O,16.9,
COc1ccc(-c2csc3c2NC(=O)CC3c2ccc(OCC(N)=O)c(OC)c2)cc1 (centres undefined),,3.98 µM (active)
CC(C)CNC(=O)COC(=O)Cc1nn(C)c(=O)c2ccccc12,3.32,
COc1cc(NC(=O)C2CCCN2C(=O)C23CC4CC(CC(C4)C2)C3)c(OC)cc1Cl (centres undefined),-13.5,

SMILES,"activity change, negative = inhibition [%]",Potency
O=C(NCc1ccccn1)C1c2ccccc2C(=O)N(C2CCCC2)C12CCCC2 (centres undefined),0.974,
Cc1ccc(-c2csc3c2NC(=O)CC3c2ccc(C)cc2)cc1 (centres undefined),7.72,
CCSc1ncc(Cl)c(C(=O)Nc2cc(C)ccc2C)n1,-12.3,
CCOc1ccc(N(Cc2ccccc2)C(=O)c2nc(S(C)(=O)=O)ncc2Cl)cc1,,22.4 µM (active)
CCCCN(C)C(=O)C1CCC(Cn2c(=O)c3sccc3n(Cc3ccccc3)c2=O)CC1 (centres undefined),-8.18,
COCCCNC(=O)Cc1c(C)c2ccc(OC(C)=O)c(OC(C)=O)c2oc1=O,36,
CCCS(=O)(=O)c1ncc(Cl)c(C(=O)Nc2scc(-c3ccccc3)c2C(=O)OCC)n1,12.2,
Cc1ccccc1C(C)N (centres undefined),-5.82,
CC(Cn1cccn1)NC(=O)c1cc(Cl)c2c(c1)OCO2 (centres undefined),0,
Cc1cc(=O)oc2cc(OCC(=O)Nc3ccc(S(=O)(=O)N4CCOCC4)cc3)ccc12,-5.69,
CC1CCn2c(nc3cc(C(=O)N4CCN(c5ccccc5)CC4)ccc32)C1 (centres undefined),102,
COc1ccc(NC(=O)CSCc2cc(=O)n3cc(C)ccc3n2)cc1Cl,-10.7,
CC(C)Oc1ccc(C2CC(=O)NC3=C2C(=O)CC(C)(C)C3)cc1 (centres undefined),24.8,
COc1ccc(-c2cc(C(=O)N3CCN(CC(=O)N4CCOCC4)CC3)c3ccccc3n2)cc1,191,
Cc1nc(-c2ccc(F)cc2)sc1C(=O)N[C@H](C(=O)O)C(C)C,23.3,
Cc1ccc(-c2cc(C(=O)N3CCCCCC3)c3ccccc3n2)o1,31.5,
O=C(OCc1ccc(Cl)cc1Cl)c1c(F)cccc1F,29.2,
Cc1nc(NC(=O)C(C)Sc2nnc(-c3ccccc3F)n2CC(C)C)sc1C (centres undefined),-18,
Cc1nn(CC(=O)NC(C)(C)C)c(C)c1S(=O)(=O)N1CCCC(C(=O)N2CCOCC2)C1 (centres undefined),-2.97,
CCN(CC)C(=O)Oc1ccc2c(C)c(-c3ccccc3)c(=O)oc2c1,0,

SMILES,"activity change, negative = inhibition [%]",Potency
CCC(CC)NC(=O)COC(=O)c1ccc(C)c(C)c1,-0.24,
Cc1ccc(-c2ccc(CCC(=O)O)n2NC(=O)c2ccc(F)cc2)cc1,21.6,
CC1CCC(NC(=O)c2ccccc2SCC#N)CC1 (centres undefined),0,
Cc1cc(C)c2c(c1)C(=O)CCC2,14.9,
O=c1[nH]c(=O)n(CCc2ccccc2)c2nccc(-c3ccc(Cl)cc3)c12,-0.9,
CC(Oc1ccccc1F)C(=O)Nc1c(F)cccc1F (centres undefined),-5.6,
CCCCC(CC)CNc1ncnc2sccc12 (centres undefined),,8.91 µM (active)
COc1ccccc1Nc1cc(C(=O)NCCCN(C)C2CCCCC2)c2ccccc2n1,,28.2 µM (active)
COc1ccc(-c2csc(Nc3cccc(C)n3)n2)cc1OC,198,
CC(=O)Nc1ccc(C(=O)COc2ncnc3sccc23)cc1,18.7,
CCOc1ccc(CN2CCC(N(C)Cc3ccccc3)CC2)cc1,2.31,
CNC(=O)NC(=O)CN1CCCC(c2nc3ccccc3o2)C1 (centres undefined),-2.97,
COc1ccc(-c2cc(C(=O)NC3CC(C)(C)NC(C)(C)C3)c3ccccc3n2)cc1OC,-27.7,
O=C(Cc1ccccc1)Nc1ccc2oc(-c3ccc(F)cc3)nc2c1,108,
Cc1cnc2c(S(=O)(=O)N3CCN(C(C)CC#N)CC3)cccc2c1 (centres undefined),8.29,
COc1ccc(/C=C2\Oc3cc(OS(=O)(=O)c4ccc(C)cc4)ccc3C2=O)c(OC)c1OC,0.175,
COCCn1c(-n2nc(C)cc2C)nc2c1c(=O)n(Cc1ccccc1F)c(=O)n2C,-7.87,
COc1ccc(NC(C)=O)cc1S(=O)(=O)NC(c1ccc(F)cc1)c1cccs1 (centres undefined),-11.3,
N#C/C(=C/c1ccco1)c1nc2ccccc2[nH]1,181,
